TbREL1 primary = TbREL1 inhibition, primary screen; P86926; TbREL1 RNA ligation, FRET fluorescence; inhibition, % at 9.66 µM; 0.49% of 89,000 active; AID 1117264;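 active = inhibition above the mean inhibition across all screened compounds plus 3 SD, cut at about 11% in these data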
Target sequence (P86926 whole entry, looked up): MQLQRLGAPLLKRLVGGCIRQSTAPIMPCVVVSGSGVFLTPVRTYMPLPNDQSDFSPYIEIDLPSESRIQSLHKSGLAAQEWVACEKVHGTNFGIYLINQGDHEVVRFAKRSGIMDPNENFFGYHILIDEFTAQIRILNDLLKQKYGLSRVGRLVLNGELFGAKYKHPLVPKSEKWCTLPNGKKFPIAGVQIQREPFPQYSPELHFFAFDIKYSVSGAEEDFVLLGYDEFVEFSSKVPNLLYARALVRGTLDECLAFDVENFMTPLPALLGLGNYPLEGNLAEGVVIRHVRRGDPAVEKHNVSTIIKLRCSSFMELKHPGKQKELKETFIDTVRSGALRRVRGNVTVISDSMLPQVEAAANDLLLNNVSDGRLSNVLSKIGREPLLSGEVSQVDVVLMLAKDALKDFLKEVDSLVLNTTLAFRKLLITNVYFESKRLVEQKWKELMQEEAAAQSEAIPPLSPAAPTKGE
TbREL1 conf = TbREL1 inhibition, confirmation | shares compounds with TbREL1 primary | TbREL1 RNA ligation, FRET fluorescence | inhibition, % at 9.66 µM | 37% of 390 active | AID 1117282;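 active = mean inhibition across replicates above a set limit taken from the earlier primary screen, cut at about 11% in these data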
Large screens that a line does not name were inactive (follow-up assays come after a bar, where shown). Many of the other results were omitted from the sample, so hits are more common in it than they were.

CC(NC(=O)OCc1ccccc1)[P+](=O)O (stereo not given)	none
CCCCNC(=O)c1c(N)n(CCCOC)c2nc3ccccc3nc12	TbREL1 primary 12 | TbREL1 conf 34
CCCCCN1C(=O)c2cc(OC)ccc2[C@@]2(C(=O)OCC)Cc3cc(OC)ccc3[C@@H]12	none
COP(=O)(OC)C(C)NC(=O)OCc1ccccc1 (stereo not given)	none
CN1CCC(n2nccc2N)CC1	none
Cc1nc2c(=O)n(C)c(=O)nc-2n(C)n1	TbREL1 primary 64 | TbREL1 conf 89
CC(NC(=O)OCc1ccccc1)P(=O)(Oc1ccccc1)Oc1ccccc1 (stereo not given)	none
Nc1c(C(=O)OCC2CCCO2)c2nc3ccccc3nc2n1Cc1cccs1 (stereo not given)	none
Cc1ncoc1C(=O)NCC1=C(c2ccc(S(C)(=O)=O)cc2)C[C@@H]2CC[C@H]1N2CCOc1ccccc1	none
Nc1ccnn1C1CCNCC1	TbREL1 primary 23 | TbREL1 conf inactive
COCCCn1c(N)c(C(=O)OCCOC)c2nc3ccccc3nc21	none
O=C(CNCc1c(F)cccc1F)N1CCC2(CC1)OCCO2	none
CC(C)(C)C(=O)N1Cc2cc(-c3ccccc3)ccc2-n2nncc2C1	none
O=C(CCCCCn1c(=S)[nH]c2ccccc2c1=O)N1CCC2(CC1)OCCO2	none
O=[N+]([O-])c1cccc(NP(=O)(N2CC2)N2CC2)c1	none
C[n+]1c(-c2ccccc2)cc(CCCCc2cc(-c3ccccc3)[n+](C)c(-c3ccccc3)c2)cc1-c1ccccc1	TbREL1 primary 13
C[C@]12CC[C@@H](O)CC1=CCC1C2CC[C@@]2(C)C1C[C@@H](F)[C@H]2O (stereo not given in full)	none
Cc1cc(/C=C2/C(=O)NC(=O)N(c3ccccc3)C2=O)c(C)n1-c1ccc(F)cc1	none
Cc1ccc(C(O)(C(=O)OC(C)C)C(O)c2ccc(F)cc2)cc1 (stereo not given)	none
Oc1ccccc1-[n+]1c(-c2ccccc2)cc(-c2ccccc2)cc1-c1ccccc1	none
O=C(NC(CCC(O)CO)P(=O)(Oc1ccccc1)Oc1ccccc1)OCc1ccccc1 (stereo not given)	none
O=c1[nH]c2ccccc2n1C1CCN(C(CCc2ccccc2)c2nnnn2C2CCCCC2)CC1 (stereo not given)	none
Cc1cccc(C(C)c2cnc[nH]2)c1C (stereo not given)	none
CC(NC(=O)OC1CC2CCC1(C)C2(C)C)P(=O)(Oc1ccccc1)Oc1ccccc1 (stereo not given)	none
C[C@H](NC(=O)OCc1ccccc1)C(=O)NC(Cc1ccccc1)P(=O)(Oc1ccccc1)Oc1ccccc1 (stereo not given in full)	none
COC(=O)c1c(N)n(Cc2ccc(OC)cc2)c2nc3ccccc3nc12	none
O=C(Cn1ccc2ccccc2c1=O)NCC(=O)N1CCC2(CC1)OCCO2	TbREL1 primary 11
Cc1ccc(CN2Cc3ccc(Br)cc3-n3nncc3C2)cc1	none
Brc1ccc(-[n+]2c(-c3ccccc3)cc(-c3ccccc3)cc2-c2ccccc2)cc1	TbREL1 primary 12 | TbREL1 conf inactive
COc1ccc(-c2ccc3c(c2)CN(C(=O)C(C)(C)C)Cc2cnnn2-3)cc1	none
Cc1ccc(-n2c(C)cc(/C=C3/C(=O)NC(=O)N(Cc4ccco4)C3=O)c2C)cc1	none
C=C1[C@@H](C)C2[C@H](Cc3ccccc3)NC(=O)[C@]23[C@H](OC(C)=O)/C=C/[C@@](C)(O)C(=O)[C@@H](C)C/C=C/[C@H]3[C@@H]1O (stereo not given in full)	none
COc1cc2c(c3oc4cccc(O)c4c(=O)c13)[C@@H]1C=CO[C@@H]1O2	none
O=C1NC(=O)C(=Cc2ccc(-c3ccc(F)cc3O)o2)C(=O)N1	TbREL1 primary 16 | TbREL1 conf 15
[O-]c1ccccc1-[n+]1c(-c2ccccc2)cc(-c2ccccc2)cc1-c1ccccc1	none
CCCCN1CCN(C(=O)COc2cc(=O)n(C)c3ccccc23)CC1	none
Cc1cc(/C=C2\C(=O)NC(=O)N(Cc3ccco3)C2=O)c(C)n1-c1ccc(C(=O)O)cc1	TbREL1 primary 16 | TbREL1 conf inactive
Nc1c(C(=O)NC2CCCC2)c2nc3ccccc3nc2n1CC1CCCO1 (stereo not given)	TbREL1 primary 27 | TbREL1 conf 12
Fc1ccc(N2Cc3ccccc3-n3nncc3C2)cc1	none
CCCOC(=O)c1ccc(-[n+]2c(-c3ccccc3)cc(-c3ccccc3)cc2-c2ccccc2)cc1	none
C=C(C=O)CC1CC(O)[C@]2(C)OC3CC4OC5C[C@]6(C)O[C@]7(C)CCC8OC9C[C@]%10(C)OC%11C(C)=CC(=O)OC%11CC%10OC9C[C@@H](C)C8OC7CC6O[C@]5(C)C/C=C\C4OC3CC2O1 (stereo not given in full)	none
CCOP(=O)(NC(C)C)Oc1ccc(SC)c(C)c1 (stereo not given)	none
C[N+]1=C(N)NC2=C3CCCCC3ONC2C1 (stereo not given)	none
Cc1ccc(-c2cc(-c3ccccc3)cc(-c3ccccc3)[n+]2-c2ccc(C(=O)O)cc2)cc1	none
COCCOC(=O)c1c(N)n(Cc2ccc(OC)cc2)c2nc3ccccc3nc12	none

Screening results: PubChem BioAssay, The Scripps Research Institute Molecular Screening Center
